Results published in PubChem BioAssay (Tox21).
Active and inactive are the calls of the source. Calls follow the shape of the dose curve; as a rule, active = well fitted curve in the direction sought with a large enough effect in the repeat runs; inconclusive = weak or mixed curves; inactive = flat fitted curve, though single readings scatter.

Assay: qHTS assay to test for compound auto fluorescence at 460 nm (blue) in HepG2 cell free culture (AID 720685)
Settings: Cell-free culture medium, blue autofluorescence 405/460 nm; series mostly up to 91.3 µM
How it was run: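 Cell-free plates of MEM plus 10% FBS received 23 nL compound or DMSO vehicle; blue-channel (405/460 nm) intensity scored against triamterene as reference fluorophore.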

Compound | outcome
Nc1ccccc1C(=O)O | inactive
Nc1ccc(Br)cc1 | inactive
CON(C)C(=O)Nc1ccc(Cl)c(Cl)c1 | inactive
O=c1n(Cl)c(=O)n(Cl)c(=O)n1Cl | inactive
Cc1ccc([N+](=O)[O-])cc1C | inactive
O=S(=O)(c1ccc(Cl)cc1)c1cc(Cl)c(Cl)cc1Cl | inactive
CCC[CH2][Sn]([Cl])([Cl])[Cl] | inactive
NCC(O)c1ccc(O)cc1 (stereo not drawn) | inactive
Cc1ccc(N)cc1Cl | inactive
Cc1[nH]c(=O)n(C(C)(C)C)c(=O)c1Cl | inactive
CCOP(OCC)OCC | inactive
[O-][Cl+2]([O-])O | inactive
C1CC2OC2CC1C1CO1 (stereo not drawn) | inactive
CCc1cccc(C)c1N(C(=O)CCl)C(C)COC (stereo not drawn) | inactive
CN1C(=O)CN=C(c2ccccc2)c2cc(Cl)ccc21 | inactive
BrCCBr | inactive
CCC[N+](=O)[O-] | inactive
Cc1cc(-c2cc(C)c(N)c(C)c2)cc(C)c1N | inactive

Compound | outcome
CCC(C)(CC)c1cc(NC(=O)c2c(OC)cccc2OC)on1 | inactive
C1CN2CCN1CC2 | inactive
CCNc1nc(NC(C)C)nc(SC)n1 | inactive
CC1OC(C)OC(C)O1 (stereo not drawn) | inactive
COc1ccc2c3c1O[C@H]1[C@@H](O)C=C[C@H]4[C@@H](C2)N(C)CC[C@@]341 | inactive
Cc1cccc([N+](=O)[O-])c1 | inactive
O=c1ccc(=O)[nH][nH]1 | inactive
OC(O)C(Cl)(Cl)Cl | inactive
CCCN(CCC)c1c([N+](=O)[O-])cc(C(F)(F)F)cc1[N+](=O)[O-] | inactive
CCCCOC(=O)c1ccccc1C(=O)OCCCC | inactive
CCC12COCN1COC2 | inactive
CN=C=S | inactive
ClCCBr | inactive
CC(C)OC(=O)Nc1ccccc1 | inactive
C[C@]12CC[C@H]3[C@@H](CC[C@@]45O[C@@H]4C(O)=C(C#N)C[C@]35C)[C@@H]1CC[C@@H]2O | inactive
CC(C)OC(=O)Nc1cccc(Cl)c1 | inactive
CC(C)NC(=O)N1CC(=O)N(c2cc(Cl)cc(Cl)c2)C1=O | inactive
OCCN(CCO)CCO | inactive

Assay: qHTS assay to test for compound auto fluorescence at 535 nm (green) in HepG2 cell free culture (AID 720686)
Settings: Cell-free medium, green autofluorescence 485/535 nm; series mostly up to 91.3 µM

Compound | outcome
Nc1ccccc1C(=O)O | inactive
Nc1ccc(Br)cc1 | inactive
CON(C)C(=O)Nc1ccc(Cl)c(Cl)c1 | inactive
O=c1n(Cl)c(=O)n(Cl)c(=O)n1Cl | inactive
Cc1ccc([N+](=O)[O-])cc1C | inactive
O=S(=O)(c1ccc(Cl)cc1)c1cc(Cl)c(Cl)cc1Cl | inactive
CCC[CH2][Sn]([Cl])([Cl])[Cl] | inactive
NCC(O)c1ccc(O)cc1 (stereo not drawn) | inactive
Cc1ccc(N)cc1Cl | inactive
Cc1[nH]c(=O)n(C(C)(C)C)c(=O)c1Cl | inactive
CCOP(OCC)OCC | inactive
[O-][Cl+2]([O-])O | inactive
C1CC2OC2CC1C1CO1 (stereo not drawn) | inactive
CCc1cccc(C)c1N(C(=O)CCl)C(C)COC (stereo not drawn) | inactive
CN1C(=O)CN=C(c2ccccc2)c2cc(Cl)ccc21 | inactive
BrCCBr | inactive
CCC[N+](=O)[O-] | inactive
Cc1cc(-c2cc(C)c(N)c(C)c2)cc(C)c1N | inactive

Compound | outcome
CCC(C)(CC)c1cc(NC(=O)c2c(OC)cccc2OC)on1 | inactive
C1CN2CCN1CC2 | inactive
CCNc1nc(NC(C)C)nc(SC)n1 | inactive
CC1OC(C)OC(C)O1 (stereo not drawn) | inactive
COc1ccc2c3c1O[C@H]1[C@@H](O)C=C[C@H]4[C@@H](C2)N(C)CC[C@@]341 | inactive
Cc1cccc([N+](=O)[O-])c1 | inactive
O=c1ccc(=O)[nH][nH]1 | inactive
OC(O)C(Cl)(Cl)Cl | inactive
CCCN(CCC)c1c([N+](=O)[O-])cc(C(F)(F)F)cc1[N+](=O)[O-] | inactive
CCCCOC(=O)c1ccccc1C(=O)OCCCC | inactive
CCC12COCN1COC2 | inactive
CN=C=S | inactive
ClCCBr | inactive
CC(C)OC(=O)Nc1ccccc1 | inactive
C[C@]12CC[C@H]3[C@@H](CC[C@@]45O[C@@H]4C(O)=C(C#N)C[C@]35C)[C@@H]1CC[C@@H]2O | inactive
CC(C)OC(=O)Nc1cccc(Cl)c1 | inactive
CC(C)NC(=O)N1CC(=O)N(c2cc(Cl)cc(Cl)c2)C1=O | inactive
OCCN(CCO)CCO | inactive

Assay: qHTS assay to test for compound auto fluorescence at 460 nm (blue) in HepG2 cells (AID 720687)
Settings: autofluorescence 405/460 nm, 1 h; series mostly up to 91.3 µM
How it was run: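 HepG2 cells in MEM with 10% FBS, attached overnight at 37 C, were exposed to compound or DMSO for 1 hr at 37 C, 5% CO2. Blue fluorescence was read at 405/460 nm, with triamterene as reference fluorophore.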

Compound | outcome
Nc1ccccc1C(=O)O | inactive
Nc1ccc(Br)cc1 | inactive
CON(C)C(=O)Nc1ccc(Cl)c(Cl)c1 | inactive
O=c1n(Cl)c(=O)n(Cl)c(=O)n1Cl | inactive
Cc1ccc([N+](=O)[O-])cc1C | inactive
O=S(=O)(c1ccc(Cl)cc1)c1cc(Cl)c(Cl)cc1Cl | inactive
CCC[CH2][Sn]([Cl])([Cl])[Cl] | inactive
NCC(O)c1ccc(O)cc1 (stereo not drawn) | inactive
Cc1ccc(N)cc1Cl | inactive
Cc1[nH]c(=O)n(C(C)(C)C)c(=O)c1Cl | inactive
CCOP(OCC)OCC | inactive
[O-][Cl+2]([O-])O | inactive
C1CC2OC2CC1C1CO1 (stereo not drawn) | inactive
CCc1cccc(C)c1N(C(=O)CCl)C(C)COC (stereo not drawn) | inactive
CN1C(=O)CN=C(c2ccccc2)c2cc(Cl)ccc21 | inactive
BrCCBr | inactive
CCC[N+](=O)[O-] | inactive
Cc1cc(-c2cc(C)c(N)c(C)c2)cc(C)c1N | inactive

Compound | outcome
CCC(C)(CC)c1cc(NC(=O)c2c(OC)cccc2OC)on1 | inactive
C1CN2CCN1CC2 | inactive
CCNc1nc(NC(C)C)nc(SC)n1 | inactive
CC1OC(C)OC(C)O1 (stereo not drawn) | inactive
COc1ccc2c3c1O[C@H]1[C@@H](O)C=C[C@H]4[C@@H](C2)N(C)CC[C@@]341 | inactive
Cc1cccc([N+](=O)[O-])c1 | inactive
O=c1ccc(=O)[nH][nH]1 | inactive
OC(O)C(Cl)(Cl)Cl | inactive
CCCN(CCC)c1c([N+](=O)[O-])cc(C(F)(F)F)cc1[N+](=O)[O-] | inactive
CCCCOC(=O)c1ccccc1C(=O)OCCCC | inactive
CCC12COCN1COC2 | inactive
CN=C=S | inactive
ClCCBr | inactive
CC(C)OC(=O)Nc1ccccc1 | inactive
C[C@]12CC[C@H]3[C@@H](CC[C@@]45O[C@@H]4C(O)=C(C#N)C[C@]35C)[C@@H]1CC[C@@H]2O | inactive
CC(C)OC(=O)Nc1cccc(Cl)c1 | inactive
CC(C)NC(=O)N1CC(=O)N(c2cc(Cl)cc(Cl)c2)C1=O | inactive
OCCN(CCO)CCO | inactive
